Inconclusive results are not listed. Values without a mark were called inactive. Calls follow the shape of the dose curve; as a rule, active = well fitted inhibition curve with a large enough effect; inconclusive = small, poorly fitted or top-dose-only effect; inactive = flat fitted curve, though single readings scatter.
The compounds below were run against Aldehyde dehydrogenase, mitochondrial (Homo sapiens) (UniProt P05091) (assay: qHTS for Inhibitors of the Aldehyde Dehydrogenase Family (ALDH2) Primary screen (AID 2061308;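 also: plate controls were vehicle for no effect and reference inhibitor for full effect; nearly all actives have a fitted effect of over 55% in size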)). Details: ALDH2 enzyme inhibition qHTS, 1536-well; series mostly up to 56 µM; activity change, negative = inhibition: at the top concentration.

Row | SMILES | activity change, negative = inhibition
1 | CC1(C)CC[C@]2(C(=O)O[C@@H]3O[C@H](CO[C@@H]4O[C@H](CO)[C@@H](O)[C@H](O)[C@H]4O[C@@H]4O[C@H](CO)[C@@H](O)[C@H](O)[C@H]4O)[C@@H](O)[C@H](O[C@@H]4O[C@H](CO)[C@@H](O)[C@H](O)[C@H]4O)[C@H]3O)CC[C@]3(C)C(=CCC4[C@@]5(C)CC[C@@H](O)[C@@](C)(C(=O)O[C@@H]6O[C@H](CO)[C@@H](O)[C@H](O)[C@H]6O)C5CC[C@]43C)[C@@H]2C1 (stereo partly drawn) | 5.56% [at 11.2 µM]
2 | C[C@@H]1CC[C@H]2C(C)(C)[C@H](O)[C@H](O)C[C@]2(C)[C@@]12Cc1c(O)cc3c(c1O2)CNC3=O | 1.14%
3 | COC1CC(O[C@H]2CC[C@@]3(C)C(=CC[C@]4(O)C3[C@H](O)[C@@H](O)[C@]3(C)[C@@H]([C@H](C)O)CC[C@@]34O)C2)OC(C)C1OC1CC(OC)C(OC2CC(OC)C(OC3OC(C)C(OC4OC(CO)C(O)C(O)C4O)C(OC)C3O)C(C)O2)C(C)O1 (stereo partly drawn) | -2.4% [at 16.9 µM]
4 | CC(=O)OC1C(OC(=O)c2ccccc2)C2C(=C(C)CCC2(C)C)C23CCC(C)(C2)C(=O)CC13 (stereo not drawn) | 4.74% [at 28 µM]
5 | CC(C)=CCc1cc2c(cc1O)OC[C@H]1c3ccc(O)cc3O[C@@H]21 | 0.114%
6 | CS/C=C/C(=O)O[C@@H]1CCC2=CC(=O)C(=C(C)C)C[C@]2(C)[C@H]1C | -22.5%
7 | CC(=O)NC(C(=O)OC1CCC(C)(C)C2CC=C3C(=O)OCC3(O)C12C)C(C)C (stereo not drawn) | -2.53% [at 28 µM]
8 | CO[C@H]1C[C@@H]2CC[C@@H](C)[C@@](O)(O2)C(=O)C(=O)N2CCCC[C@H]2C(=O)O[C@H]([C@H](C)C[C@@H]2CC[C@H](n3cnnn3)[C@H](OC)C2)CC(=O)[C@H](C)/C=C(\C)[C@@H](O)[C@@H](OC)C(=O)[C@H](C)C[C@H](C)/C=C/C=C/C=C/1C | -11.3% [at 28 µM]

From PubChem BioAssay (NCATS)
